In PubChem BioAssay (NCI):
The panel holds about 83,000 compounds, 20% with a hit somewhere; the sample as a whole holds those more often.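 Each cell line was grown in a 96-well plate and treated with one concentration of compound for 48 hours. Values below 10 were considered active.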 Values without a mark were called inactive. Active and inactive are the calls of the source.

Key:
Assay in all cases: NCI-60 one-dose screen, 48 h (100 = growth as untreated, 0 = no growth, -100 = all killed)
Conditions in all cases: 10 µM unless noted
[1] = tested on: HCT-15 colon
[2] = tested on: HT29 colon
[3] = tested on: SNB-75 CNS
[4] = tested on: SNB-19 CNS
[5] = tested on: PC-3 prostate
[6] = tested on: SK-MEL-5 melanoma
[7] = tested on: UACC-62 melanoma
[8] = tested on: LOX IMVI melanoma
[9] = tested on: SK-MEL-28 melanoma
[10] = tested on: U251 CNS

Compound	growth [1]	growth [2]	growth [3]	growth [4]	growth [5]	growth [6]	growth [7]	growth [8]	growth [9]	growth [10]
CC(=O)C(CO)C(=O)Nc1ccccc1 (centres undefined)	98.8%	101%	63.3%	101%	102%	103%	98.2%	83.7%	99.8%	–
COC(=O)c1c[n+]([O-])ccc1OC	103%	107%	96.6%	101%	99.5%	99.7%	101%	104%	91.4%	–
CCN(CC)CCOC(=O)c1cccnc1	98.7%	107%	79.6%	–	99.7%	98%	103%	90.9%	98.4%	97.7%
COc1cc2ncnc(-n3ncc4cc(NC(=O)Nc5ccccc5)ccc43)c2cc1OC	21%	29.1%	-12.4% (active)	44.7%	–	40.2%	23.9%	–	-15.1% (active)	–
Nc1nc2c(c3cnccc13)C(c1ccc(Cl)c(Cl)c1)Cc1cnccc1-2 (centres undefined)	-19.5% (active)	8.17% (active)	-26.9% (active)	13.7%	5.13% (active)	-92.2% (active)	-37.3% (active)	-42.7% (active)	-41.3% (active)	–
CCOC(=O)c1cc(C(=O)c2ccc(Br)cc2)n2cc(C)cc(C)c12	95.5%	82.3%	82.8%	87%	84.1%	96.2%	89.3%	92.3%	98.5%	–
CCCCCSc1ccc2nc(NC(=O)OCCC)sc2c1	26.1%	15.9%	13.3%	40.9%	27.7%	17.7%	31.1%	38.6%	70.9%	–
CN(CCC#N)c1ccc(/C=C(\C#N)c2cccc(C(F)(F)F)c2)cc1	39.9%	23.5%	90.1%	79%	61.1%	57.8%	55.3%	63.2%	71.9%	–
O=C(Nc1ccccc1)Nc1ccc(Nc2ncnc3sc4c(c23)CCCC4)cc1	110%	96.2%	93.3%	95.9%	89.9%	97.3%	97.9%	99.5%	116%	–
COc1cc(OC)cc(-c2ccc(-c3ccc(C(=N)N)cc3)s2)c1	-79.6% (active)	-68.8% (active)	-94.9% (active)	-71.8% (active)	-94.7% (active)	-100% (active)	-85.1% (active)	-86.3% (active)	-87.7% (active)	–
CCOC(=O)c1csc(-c2ccc(COC(=O)c3ccccc3)o2)n1	96%	104%	92%	97.5%	96.6%	98.2%	102%	110%	101%	–
COc1cc(OC)c(NC(=O)n2ncc3cc(Nc4ncnc5ccccc45)ccc32)cc1Cl	93.8%	80.3%	118%	90.6%	97.5%	94.3%	105%	102%	98.7%	–
O=C(NC(=S)NNC(=S)NNc1ccccc1)c1ccccc1	54%	81.2%	4.67% (active)	–	32.6%	25.4%	25.2%	48.3%	59.3%	48%
Nc1nc2c(c3cnccc13)C(c1cccc(Br)c1)Cc1cnccc1-2 (centres undefined)	7.06% (active)	4.32% (active)	18.9%	24%	11.6%	–	21.8%	8.43% (active)	49.4%	–
COc1cc2ncnc(Nc3ccc4c(cnn4C(=O)Nc4ccccc4)c3)c2cc1OC	83.2%	51.1%	114%	95.4%	98.9%	90.9%	114%	93.2%	77.3%	–
CC(=O)Oc1cc2ccccc2cc1C(C)C	99.1%	114%	92.3%	–	115%	101%	116%	109%	113%	112%
CC(=O)N1CCN(CCNC(=O)n2cc(-c3ccncc3)c(-c3cc(O)cc(Cl)c3)n2)CC1	51.1%	21.7%	–	106%	114%	63.6%	27.8%	68.3%	31.4%	80.1%
COc1ccc2c(c1)cn1c3ccc(O)cc3[nH]c(=O)c21	2.24% (active)	-43.1% (active)	–	21.7%	11%	13%	39%	3.95% (active)	27.9%	10.5%
CC(C)C(=O)c1ccc(Cl)s1	97.5%	120%	80.9%	–	103%	–	100%	91%	111%	99.2%

Compound	growth [1]	growth [2]	growth [3]	growth [4]	growth [5]	growth [6]	growth [7]	growth [8]	growth [9]	growth [10]
O=c1[nH]c(=S)[nH]c(O)c1/C=C1\C=Nc2ccccc21	56.2%	58.6%	71.8%	–	61.7%	75.8%	–	–	96.8%	24%
C/C(=C\c1ccc2ccccc2c1)[N+](=O)[O-]	–	-9.28% (active)	78%	90.6%	25.3%	71.3%	78.2%	-80.9% (active)	37%	72.7%
CCCCCCNc1nc(N2CCOCC2)c2[nH]c(NCCCCCC)nc2n1	-74.6% (active)	–	-95.1% (active)	-92.7% (active)	-21.2% (active)	-90.6% (active)	-97.4% (active)	-100% (active)	-94.4% (active)	-93.4% (active)
O=c1c2c(c3ccccc3n1-c1ccccc1)NC(=S)NC2c1ccccc1 (centres undefined)	97.1%	132%	–	99%	–	97.9%	96%	97.9%	116%	107%
CCCCCC(=C/c1ccccc1)/C=N/N=C(N)N	-37.8% (active)	-66.3% (active)	56.6%	–	37.8%	-91.5% (active)	–	-37.6% (active)	-90.2% (active)	–
O=C(Nc1ccc(-n2cc(-c3ccncc3)c(-c3ccc(Cl)c(O)c3)n2)cc1)c1ccc(Cl)c(Cl)c1	12.2%	-34.7% (active)	–	77.1%	17.2%	-99.3% (active)	11.3%	29.1%	-7.55% (active)	34.1%
COc1cc2cn3c4ccc(O)cc4[nH]c(=O)c3c2cc1OC	23.3%	-70.2% (active)	–	30.9%	66.4%	-90.7% (active)	-9.19% (active)	0.607% (active)	11.5%	12%
COc1cccc(-c2cc(-c3cc4ccccc4oc3=O)nc(N)n2)c1	107%	117%	–	106%	–	95%	104%	95.4%	91.7%	110%
CCOc1ccc(Br)cc1/C=C(\C#N)c1ccc([N+](=O)[O-])cc1	84.7%	87.1%	22.1%	–	71.2%	81.8%	91.7%	87.8%	58.6%	67.3%
COc1cc(-c2nn(-c3ccc(NC(=O)c4ccc(Cl)c(Cl)c4)cc3)cc2-c2ccncc2)ccc1Cl	10.9%	-14.7% (active)	–	85.9%	68.6%	64.8%	64.4%	35.9%	67.8%	48.7%
COC(=O)C(C(=O)OC)C(Br)C(Br)C(Br)c1ccccc1 (centres undefined)	79.7%	–	87.4%	100%	101%	91.5%	80.9%	-16% (active)	106%	94.8%
CCN(CC)c1ccc2nc3ccc(N=Nc4ccc(O)cc4)cc3[n+](-c3ccccc3)c2c1	65.6%	28.9%	–	73.3%	48.3%	46.3%	59.3%	36.5%	52.2%	44.1%
Cc1ccc(C(=O)C(Br)C(Br)c2ccccc2)cc1 (centres undefined)	80.3%	101%	82.9%	–	108%	94.3%	94.7%	66.6%	101%	82.7%
O=C1CSC(c2ccccc2Cl)N1c1nnc(-c2ccncc2)o1 (centres undefined)	98.5%	98.4%	95.4%	–	98.5%	–	92.3%	102%	101%	96.6%
COc1cc(-c2nn(-c3ccc(NC(=O)Nc4cc(C(F)(F)F)cc(C(F)(F)F)c4)cc3)cc2-c2ccncc2)ccc1Cl	6.27% (active)	-30.2% (active)	–	26.7%	10.6%	-71% (active)	3.75% (active)	-1.69% (active)	5.41% (active)	7.85% (active)
O=c1[nH]c2cc(O)ccc2n2cc3c(F)cccc3c12	38.7%	46.2%	–	42.3%	–	8.21% (active)	39.8%	36.8%	–	27.6%
Cc1c([C@H](C(Cl)Cl)[C@H](O)[C@H]2C[C@H](C)C(=O)O2)ccc2c1C(=O)[C@H]1[C@H]2C[C@@H](Br)[C@@]23O[C@@H](CO[C@H]2O)CC13C (some centres undefined)	7.63% (active)	13.1%	58.4%	–	–	–	26.6%	33.4%	47.6%	14.4%
Cn1c2c(cc(S(=O)(=O)c3ccccc3)c1=O)CCc1c-2cnn1-c1ccc(Cl)cc1	39.5%	16.8%	-54.3% (active)	–	–	6.71% (active)	35.4%	6.82% (active)	–	20.7%
COc1ccc2cn3c4ccc(O)cc4[nH]c(=O)c3c2c1	17.8%	-89.2% (active)	–	19.7%	–	10.9%	34.9%	24.4%	24.8%	5% (active)

Compound	growth [1]	growth [2]	growth [3]	growth [4]	growth [5]	growth [6]	growth [7]	growth [8]	growth [9]	growth [10]
CCCCCN1CCN(C(CC(=O)c2ccccc2)C(=O)c2ccccc2)CC1 (centres undefined)	94.5%	96.4%	100%	–	92.6%	106%	–	82.8%	119%	92.6%
Nc1nc2cc(O)ccc2n2cc3c(F)cccc3c12	35.6%	20.7%	–	35.9%	42.2%	14.2%	39%	34.9%	20%	32.8%
C=CN(C)S(C)(=O)=O	–	72.1%	32.6%	50.1%	16.9%	12.1%	43%	29.7%	38.7%	19.2%
Cc1cc2cn3c4ccc(O)cc4[nH]c(=O)c3c2cc1C	3.8% (active)	-67.6% (active)	–	40.7%	37.5%	-31.5% (active)	49%	4.61% (active)	-14.3% (active)	-44.1% (active)
Cc1ccc(C(=O)NN)cc1	102%	111%	94.5%	–	109%	108%	–	96.5%	109%	–
OCCN1CCCN(CCCN2c3ccccc3Sc3ccc(C(F)(F)F)cc32)CC1	61.6%	8.24% (active)	50.4%	–	57.2%	36.3%	-46.3% (active)	49%	30.7%	33.6%
CCCCCCCCCCCCCCCCC(=O)O.CCCCCCCCCCCCCCCCCC(=O)O.CCCCCCCCCCCCCCCCCC(=O)O.CCCCCCCCCCCCCCCCCC(=O)O.CCCCCCCCCCCCCCCCCC(=O)O.CO[CH-]OC12COC1CC(O)C1(C)C(O)C(OC(C)O)C3=C(C)C(OC(=O)C(O)C([NH-])c4ccccc4)CC(O)(C(OC(=O)c4ccccc4)C21)C3(C)C.[Cu+].[Zn].[Zn].[Zn].[Zn].[Zn] (centres undefined)	20.5%	12%	–	29.6%	30.5%	38.4%	42.8%	39.4%	80.4%	33.6%
COc1cc(OC)c(/C=C/c2ccc3ccccc3[n+]2C)c(OC)c1	77.5%	3.11% (active)	11.2%	–	10.7%	-74% (active)	0.263% (active)	-33.2% (active)	9.89% (active)	13.3%
COc1cc(C(=O)Nc2ccc(N(C)C)cc2)cc(OC)c1OC	73.3%	86.2%	74.9%	–	–	89.9%	82%	93.3%	81.9%	95.4%
COC(=O)c1cc(O)c2cc3c(cc2c1-c1cc(OC)c(OC)c(OC)c1)OCO3	23.6%	-9.35% (active)	–	36.9%	–	3.09% (active)	44.2%	29.7%	51.5%	42.3%
C=CCN(C)C	113%	113%	–	102%	105%	108%	101%	99.8%	110%	102%
CCCCN(CCC)CCCCCCCCCCN1CCCc2ccccc21	78.8%	21.8%	89%	–	45.8%	98.8%	–	67.8%	118%	87.7%
C=C1CCC2C3(C)COC(c4ccccc4)OC3CCC2(C)C1C/C=C1/C(=O)OCC1O (centres undefined)	61.9%	54.1%	35.9%	–	–	–	67.4%	72.6%	–	64.9%
Cc1cc2cn3c4ccc(O)cc4nc(N)c3c2cc1C	7.85% (active)	-65.6% (active)	–	29.1%	–	-62.4% (active)	46.9%	27.4%	-4.38% (active)	-5.52% (active)
Nc1nc(-c2cccc(Br)c2)cc(-c2cc3ccccc3oc2=O)n1	106%	117%	–	109%	122%	89.7%	101%	95.8%	126%	106%
COc1ccc(C(=O)N2N=C(c3ccc(Br)cc3)CC2c2cn(-c3ccccc3)nc2-c2ccccc2)cc1 (centres undefined)	58.9%	–	70.4%	65.3%	36.1%	92.3%	74.7%	44.5%	61.2%	6.67% (active)
OCCN1CCN(CC/C=C2/c3ccccc3Sc3ccc(C(F)(F)F)cc32)CC1	71.1%	15.8%	56.5%	–	–	56.5%	14.4%	65.5%	68%	41%
CCOC(=O)C(C)C(C)(O)c1ccccc1 (centres undefined)	108%	106%	87.5%	–	99.9%	102%	97.4%	–	101%	107%
